# According to PubChem BioAssay (NCATS):
# Records with an inconclusive call do not appear. Where a call stands in place of a potency, no number is given. Active and inactive are the calls of the source. Unless noted, calls follow the shape of the dose curve; as a rule, active = well fitted curve in the direction sought with a large enough effect; inconclusive = small, poorly fitted or top-dose-only effect, or another doubt; inactive = no such curve, though single readings can be large; an effect the other way counts as inactive or inconclusive.
# Key:
# [1] = target: Mitogen-activated protein kinase 10 (Mus musculus) (UniProt Q61831); test: JNK3 AlphaScreen Assay (AID 530; active = well fitted curve in either direction with a large enough effect, not every such curve was filed as active;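 also: kinase came from lysate of stimulated human HepG2 cells; signal reports phosphorylation of biotinylated GST-cJun 1-79 at Ser73 with 10 µM ATP; series mostly up to about 57 µM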)
# In short: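 Biotinylated GST-cJun(1-79) served as substrate for JNK3 in HepG2 lysates stimulated with IL-1beta and TNF-alpha. ATP was 10 uM final, pH 7.6. Ser73 phosphorylation was quantified by AlphaScreen (680 nm excitation).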
# [2] = target: Cytochrome P450 3A4 (Homo sapiens) (UniProt P08684); test: qHTS Assay for Inhibitors and Substrates of Cytochrome P450 3A4 (AID 884); also: potency is read from the fitted curve at half-maximal effect; nearly all actives have a fitted effect of over 50% in size
# In short: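 Luminescent readout of luciferin produced by CYP3A4 (20 nM) dealkylation of Luciferin-PPXE, 25 uM (its KM). NADPH-driven reaction ran 60 min at RT after 10 min compound preincubation; data scaled to 57 uM ketoconazole as 100% inhibition.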
# [3] = target: Cytochrome P450 3A4 (Homo sapiens) (UniProt P08684); test: qHTS Assay for Activators of Cytochrome P450 3A4 (AID 885); also: nearly all actives have a fitted effect of over 65% in size
# In short: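 Luminescent readout of luciferin formed from 25 uM Luciferin-PPXE (KM level) by 20 nM CYP3A4 in 200 mM KPO4, with 60 min NADPH-driven reaction at room temperature after 10 min compound exposure. Ketoconazole (57 uM) defined 100% inhibition.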
# [4] = target: Calcium and integrin-binding protein 1 (Homo sapiens) (UniProt Q99828); test: Primary qHTS for Identification of Calcium Integrin Binding Protein 1 (CIB1) Competitor (AID 1508620);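 also: GST tagged CIB1 binding a fluorescein labelled alphaIIb integrin peptide tracer; top concentration of the series differs between compounds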
# In short: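 Fluorescence polarization competition: CIB1-GST (1 uM final) preincubated with compound 15 min at room temperature, then FITC-labeled alphaIIb peptide (100 nM final) added for another 15 min. Polarization read at Ex 480/Em 540.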
# Chain of Calcium and integrin-binding protein 1 (Homo sapiens) (Q99828 whole entry, looked up): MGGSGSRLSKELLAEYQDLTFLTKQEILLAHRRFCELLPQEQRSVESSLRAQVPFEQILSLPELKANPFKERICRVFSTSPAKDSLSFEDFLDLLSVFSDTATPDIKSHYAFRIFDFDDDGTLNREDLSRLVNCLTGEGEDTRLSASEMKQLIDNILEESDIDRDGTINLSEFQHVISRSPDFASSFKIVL
# Chain of Cytochrome P450 3A4 (Homo sapiens) (P08684 whole entry, looked up): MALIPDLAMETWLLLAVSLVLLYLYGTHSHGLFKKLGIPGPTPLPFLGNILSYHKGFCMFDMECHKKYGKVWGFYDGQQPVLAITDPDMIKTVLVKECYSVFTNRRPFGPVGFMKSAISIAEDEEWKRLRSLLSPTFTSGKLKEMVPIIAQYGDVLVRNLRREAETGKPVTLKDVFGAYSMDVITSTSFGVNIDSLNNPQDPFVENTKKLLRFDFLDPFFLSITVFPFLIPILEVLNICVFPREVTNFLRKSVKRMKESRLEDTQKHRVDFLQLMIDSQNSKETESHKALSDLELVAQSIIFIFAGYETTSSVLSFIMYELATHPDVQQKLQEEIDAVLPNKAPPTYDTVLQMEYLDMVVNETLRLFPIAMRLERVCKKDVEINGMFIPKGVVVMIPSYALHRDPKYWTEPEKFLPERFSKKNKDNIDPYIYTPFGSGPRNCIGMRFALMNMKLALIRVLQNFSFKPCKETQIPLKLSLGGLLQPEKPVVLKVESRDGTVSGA
SMILES,outcome [1],Potency [2],Potency [3],Potency [4]
CCCCNc1nc(C)nc2c1nc(-c1ccccc1)n2CCN1CCCC1,inactive,12.6 µM (active),inactive,inactive
CCCn1c(C)nc2c(NCCN3CCOCC3)nc(C)nc21,inactive,–,inactive,inactive
CCCCNc1nc(C)nc2c1nc(-c1ccccc1)n2CCN1CCCCC1,inactive,3.16 µM (active),inactive,inactive
CCCn1c(-c2ccc(F)cc2)nc2c(NCCCCN(CC)CC)nc(C)nc21,inactive,10 µM (active),inactive,inactive
CCN1CCCC1Cn1c(-c2ccccc2)nc2c(N(CCOC)CCOC)nc(C)nc21 (stereo not given),inactive,15.8 µM (active),inactive,inactive
CCN(CC)CCCCn1c(-c2ccccc2)nc2c(N(CCOC)CCOC)nc(C)nc21,inactive,12.6 µM (active),inactive,inactive
CCCn1c(-c2ccc(F)cc2)nc2c(N3CCN(CCn4ccnc4)CC3)nc(C)nc21,inactive,0.631 µM (active),inactive,inactive
CCCCNc1nc(C)nc2c1nc(-c1ccccc1)n2CC1CCCN1CC (stereo not given),inactive,3.98 µM (active),inactive,inactive
CCCn1c(C)nc2c(N3CCCN(Cc4ccccc4)CC3)nc(C)nc21,inactive,7.94 µM (active),inactive,inactive
CCCCNc1nc(C)nc2c1nc(-c1ccccc1)n2C(C)CCCN(CC)CC (stereo not given),inactive,10 µM (active),inactive,inactive
CCCCNc1nc(C)nc2c1nc(-c1ccccc1)n2C1CCN(Cc2ccccc2)C1 (stereo not given),inactive,7.94 µM (active),inactive,inactive
COCCNc1nc(C)nc2c1nc(-c1ccccc1)n2C1CCN(Cc2ccccc2)C1 (stereo not given),inactive,12.6 µM (active),inactive,inactive
CCN(CC)CCCC(C)n1c(-c2ccccc2)nc2c(NC3CCCCC3)nc(C)nc21 (stereo not given),inactive,12.6 µM (active),inactive,inactive
Cc1nc(NC2CCCCC2)c2nc(-c3ccccc3)n(CCN(C)C)c2n1,inactive,–,inactive,inactive
Cc1nc(NCc2ccccc2)c2nc(-c3ccccc3)n(CCN3CCCCC3)c2n1,inactive,2.51 µM (active),inactive,inactive
CCCn1c(-c2ccc(F)cc2)nc2c(NCCN3CCOCC3)nc(C)nc21,inactive,7.94 µM (active),inactive,inactive
CCCn1c(-c2ccc(F)cc2)nc2c(NCCCN3CCOCC3)nc(C)nc21,inactive,5.01 µM (active),inactive,inactive
Cc1nc(NCc2ccccc2)c2nc(-c3ccccc3)n(CCN3CCCC3)c2n1,inactive,10 µM (active),inactive,inactive
CCN(CC)CCCCn1c(-c2ccccc2)nc2c(N3CCOCC3)nc(C)nc21,inactive,–,inactive,inactive
CCCn1c(C)nc2c(Nc3ccccc3)nc(C)nc21,inactive,–,inactive,inactive
Cc1nc(N2CCOCC2)c2nc(-c3ccccc3)n(CC(C)(C)CN(C)C)c2n1,inactive,–,inactive,inactive
CCCn1c(-c2ccc(F)cc2)nc2c(NCC3CCCN3CC)nc(C)nc21 (stereo not given),inactive,–,inactive,inactive
Cc1nc(NC2CCCCC2)c2nc(-c3ccccc3)n(CCCN(C)C)c2n1,inactive,–,inactive,inactive
Cc1nc(N2CCOCC2)c2nc(-c3ccccc3)n(CCN3CCCC3)c2n1,inactive,–,inactive,inactive
CCN(CC)CCn1c(-c2ccccc2)nc2c(NC3CCCCC3)nc(C)nc21,inactive,–,inactive,inactive
CCN(CC)CCCC(C)n1c(-c2ccccc2)nc2c(N3CCOCC3)nc(C)nc21 (stereo not given),inactive,–,inactive,inactive
CCCn1c(-c2ccc(F)cc2)nc2c(NC3CC4CCC(C3)N4C)nc(C)nc21 (stereo not given),inactive,–,inactive,inactive
CCCCNc1nc(C)nc2c1nc(-c1ccccc1)n2CCCN1CCCCC1C (stereo not given),inactive,–,inactive,inactive
